Results filed as inconclusive are left out. Unmarked numbers belong to inactive results. The call rests on the fitted dose curve; in most records, active means well fitted activation curve with a large enough effect in the repeat runs; inconclusive means weak or mixed curves; inactive means flat fitted curve, though single readings scatter.
assay: A CellTox Green Cytotoxicity Assay to monitor cytotoxicity in HEK293 cells - 16 hour (AID 1224888); conditions: CellTox Green fluorescence, hits give high values; series mostly up to 76.8 µM; activity change: at the top concentration; further: nearly all actives have a fitted effect of over 35% in size
From the text: National Center for Advancing Translational Sciences [NCATS]
NIH Chemical Genomics Center [NCGC]
U.S. Environmental Protection Agency [EPA]
National Institutes of Environmental Health Sciences [NIEHS]
National Toxicology Program [NTP]
Cell-based models are critical for drug discovery. Determining the natural cytotoxic effects resulting from test compounds is an essential research activity. A CellTox Green Cytotoxicity Assay to monitor cytotoxicity in real time of continues cell culture during 40 hours of the compound treatment was used to screen Tox21 10K library compounds in Hek293 cells. CellTox Green Cytotoxicity Assay is a nonlytic, homogeneous, biofluorescent method to measure cytotoxicity in cell culture after experimental manipulation. The assay system uses a proprietary asymmetric cyanine dye that is excluded from viable cells but preferentially stains the dead cell's DNA. […] Viable cells produce no appreciable increases in fluorescence. Therefore, the fluorescence signal produced by the binding interaction with dead cell DNA is proportional to cytotoxicity.
The mixture of Hek293 cell suspension and reagents were dispensed at 600cells/6 ul/well in 1536-well tissue culture treated black solid bottom plates using a Multidrop dispenser. After the assay plates were incubated at a 37 C/5% CO2 incubator for 5 hours, 23 nL of compounds dissolved in DMSO, positive and negative controls was transferred to the assay plate by a pintool work station. The plates were incubated at 37 C for 40 hours. The fluorescence intensity were measured at 0h, 8h, 16h, 24h, 32h and 40h time points using ViewLux plate reader during compound treatment.
On the % scale 0 is the no-effect control and ±100 the full control effect.

Compound | activity change
Cc1c(I)c(=O)n(-c2ccccc2)n1C | 13.9% [at 35.3 µM]
CC(=O)/C=C/C1C(C)=CCC(C)C1(C)C (stereo not given) | -0.286%
C[C@@H](O)[C@H]1C(=O)N2C(C(=O)O)=C(SCCN=CN)C[C@H]12 | -21.3% [at 35.3 µM]
O=C(O)CCSSCCC(=O)O | -6.64%
C=C1CC/C=C(\C)CC[C@@H]2[C@@H]1CC2(C)C | 1.81%
COc1ccc(S(=O)(=O)N2c3ccc(Cl)cc3[C@@](O)(c3ccccc3Cl)[C@H]2C(=O)N2CCC[C@@H]2C(N)=O)cc1OC | 0.136% [at 35.3 µM]
Nc1ccc2cc(S(=O)(=O)O)cc(O)c2c1 | -9.19%
O=S(=O)(O)c1ccc2cc(O)c(S(=O)(=O)O)cc2c1 | 4.51%
CCCOC(=O)C(C)O (stereo not given) | -15.8%
CCCCOC(=O)c1ccccc1 | 1.9%
CN(CCOc1ccc(NS(C)(=O)=O)cc1)CCc1ccc(NS(C)(=O)=O)cc1 | -0.946% [at 35.3 µM]
NS(=O)(=O)c1ccc(NC(=O)CCC(=O)O)cc1 | -0.423% [at 35.3 µM]
O=C1c2ccccc2C(=O)C1c1ccccc1 | -6.83% [at 35.3 µM]
N[C@@H](COP(=O)(O)O)C(=O)O | -5.61% [at 15.8 µM]
CCCCCCOC(=O)CC | -2.04%
CCOC(=O)/C=C/c1ccccc1 | 0.948%
C[Si](C)(C)C | -9.8%
Cc1[nH]cnc1-c1ccc(Cl)cc1 | -4.39% [at 35.3 µM]
CC(CN)CC(C)(C)CCN (stereo not given) | -5.43% [at 200 µM]
CCCCCCCCC1CCC(=O)O1 (stereo not given) | 8.38%

Compound | activity change
O=C(NCC(O)CO)c1c(I)c(C(=O)NCC(O)CO)c(I)c(N(CCO)C(=O)CO)c1I (stereo not given) | 1.33% [at 35.3 µM]
N[C@@H](CCC(=O)Nc1ccc([N+](=O)[O-])cc1)C(=O)O | 10.2%
CCCCCCCCCCl | -9.42%
CC(C)NCC(O)COc1cccc2[nH]ccc12 (stereo not given) | -0.788% [at 35.3 µM]
CCOCCOC(=O)/C=C/c1ccc(OC)cc1 | -16.5% [at 35.3 µM]
COc1cc(C(=S)N2CCOCC2)cc(OC)c1OC | 1.22% [at 35.3 µM]
CN=C(NC#N)Nc1ccc(C2=NNC(=O)CC2C)cc1 (stereo not given) | 2.8% [at 35.3 µM]
Nc1nnc(-c2cccc(Cl)c2Cl)c(N)n1 | -12% [at 35.3 µM]
O=C1CC(c2ccc(Cl)cc2)CC(=O)N1 | 0.518% [at 35.3 µM]
O=S(O)(O)=S | -0.887% [at 6.97 µM]
Cc1ccccc1C(=O)Nc1ccc(C(=O)N2CCCC(N(C)C)c3ccccc32)cc1 (stereo not given) | 1.73% [at 35.3 µM]
CC(=O)NCc1c(I)c(NC(C)=O)c(I)c(C(=O)O)c1I | -2.56% [at 35.3 µM]
COP(=O)(OC)OC(c1ccc(Cl)cc1)P(=O)(OC)OC (stereo not given) | 3% [at 35.3 µM]
BrCc1cccc(Oc2ccccc2)c1 | 7.65%
CNS(=O)(=O)CCc1ccc2[nH]cc(C3CCN(C)CC3)c2c1 | -6.72% [at 35.3 µM]
CC(CO)c1ccccc1 (stereo not given) | -2.44%
COC(=O)C1CC(=O)C(C(=O)OC)CC1=O (stereo not given) | 2.56% [at 6.97 µM]
Oc1cn2c(n1)Nc1ccc(Cl)c(Cl)c1C2 | -3.07% [at 15.8 µM]
OCCC(F)(F)C(F)(F)C(F)(F)C(F)(F)C(F)(F)C(F)(F)C(F)(F)C(F)(F)F | 3.92%
CCCCCCCCSCC | -0.955%

Reference: PubChem BioAssay (Tox21)
